# “And” between values parts separate entries of the source, which are not always exact repeats. Equal entries are not always repeated. Records with an inconclusive call do not appear. Values without a mark were called inactive. The source made the active and inactive calls. Unless noted, the call rests on the fitted dose curve; in most records, active means well fitted cell-killing curve with a large enough effect in the repeat runs; inconclusive means weak or mixed curves; inactive means no such curve, though single readings can be large or run the other way.
# Assay: qHTS assay for small molecule activators of the heat shock response signaling pathway (AID 743210; active means well fitted activation curve with a large enough effect in the signal ratio in the repeat runs, with a control signal flat, not every such curve was filed as active; the % refers to the signal ratio;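 on activation: HeLa cells with beta-lactamase reporter driven by heat shock elements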)
# Details: HeLa HSE-bla reporter, beta-lactamase ratio, 5 h; series mostly up to 62.6 µM; activation: at the top concentration
# Summary of the method: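 Reporter gene assay: HeLa cells stably bearing an HSE-bla construct, compound treatment 5 h at 37 C, LiveBLAzer substrate 2.5 h at RT, fluorescence intensity.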
# On the % scale 0 is the no-effect control and ±100 the full control effect; potency means the concentration at half of the fitted maximal effect.
Structure (SMILES),activation,Potency
CC[C@H](C)[C@H]1O[C@]2(C=C[C@@H]1C)C[C@@H]1C[C@@H](C/C=C(\C)[C@@H](O[C@H]3C[C@H](OC)[C@@H](O[C@H]4C[C@H](OC)[C@@H](O)[C@H](C)O4)[C@H](C)O3)[C@@H](C)/C=C/C=C3\CO[C@@H]4[C@H](O)C(C)=C[C@@H](C(=O)O1)[C@]34O)O2,5.63%,–
CCCCCCCCCBr,-0.305% [at 81.1 µM],–
CC[C@H]1C[C@@H]2C[C@H]3c4[nH]c5ccc(OC)cc5c4CCN(C2)[C@@H]13,–,45.9 µM (active)
c1ccc2cc3c(cc2c1)-c1cccc2cccc-3c12,–,5.21 µM (active)
O=[N+]([O-])c1ccc2ccc3cccc4ccc1c2c34,-3.38%,–
COc1cc(C=O)cc2c1[C@H](COC(N)=O)[C@]1(OC(C)=O)ON2C[C@H]2[C@@H]1N2C(C)=O,-3.9%,–
C[C@]12Cc3nonc3C[C@@H]1CC[C@@H]1[C@@H]2CC[C@@]2(C)[C@H]1CC[C@]2(C)O,-0.21%,–
CCCN(CC)CC1COC2(CCC(C(C)(C)C)CC2)O1 (centres undefined),-0.673%,–

# Assay: qHTS assay to identify small molecule agonists of the peroxisome proliferator-activated receptor delta (PPARd) signaling pathway - cell viability counter screen (AID 743211); further: nearly all actives have a fitted effect of over 55% in size
# Details: PPARd-bla HEK293H viability, CellTiter-Glo luminescence, 17 h; series mostly up to 62.6 µM; activity change, negative = cytotoxicity: at the top concentration
# Summary of the method: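 Multiplexed format: after the 2 h room-temperature LiveBLAzer B/G FRET step, CellTiter-Glo was added to the same wells. Luminescence after 30 min gave cell viability; compound exposure was 17 h at 37C.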
Structure (SMILES),Potency,"activity change, negative = cytotoxicity"
O=[N+]([O-])O.O=[N+]([O-])O.[Cd],1.95 µM (active),–
C[C@@H]1CC[C@@]2(OC1)O[C@H]1[C@@H](O)[C@H]3[C@@H]4CC[C@H]5C[C@@H](O[C@@H]6O[C@H](CO)[C@H](O[C@@H]7O[C@H](CO)[C@@H](O)[C@H](O[C@@H]8OC[C@@H](O)[C@H](O)[C@H]8O)[C@H]7O[C@@H]7O[C@H](CO)[C@@H](O)[C@H](O[C@@H]8O[C@H](CO)[C@@H](O)[C@H](O)[C@H]8O)[C@H]7O)[C@H](O)[C@H]6O)[C@H](O)C[C@]5(C)[C@H]4CC[C@]3(C)[C@H]1[C@@H]2C,5.83 µM (active),–
CCCCCCCCCCCCCCCC[N+](C)(C)C,16.8 µM (active) and 38.9 µM (active) and 23.7 µM (active),–
C=CC(=O)OCC(COC(=O)C=C)(COC(=O)C=C)COC(=O)C=C,6.92 µM (active),–
CC(C)[C@H](C(=O)O[C@H](C#N)c1cccc(Oc2ccccc2)c1)c1ccc(Cl)cc1,–,-4.54%
CC[C@H](C)[C@H]1O[C@]2(C=C[C@@H]1C)C[C@@H]1C[C@@H](C/C=C(\C)[C@@H](O[C@H]3C[C@H](OC)[C@@H](O[C@H]4C[C@H](OC)[C@@H](O)[C@H](C)O4)[C@H](C)O3)[C@@H](C)/C=C/C=C3\CO[C@@H]4[C@H](O)C(C)=C[C@@H](C(=O)O1)[C@]34O)O2,11.5 µM (active),–
CN(C)S(=O)(=O)N(SC(F)(Cl)Cl)c1ccccc1,24.5 µM (active),–
CCCOCC(=Nc1ccc(Cl)cc1C(F)(F)F)n1ccnc1,13.8 µM (active),–
Oc1cc(Cl)c(Cl)c(Cl)c1,46.5 µM (active),–
CC(=O)[O-].CC(=O)[O-].[Hg+2],1.74 µM (active),–
CCCCCCCCCBr,–,5.72% [at 81.1 µM]
CC[C@H]1C[C@@H]2C[C@H]3c4[nH]c5ccc(OC)cc5c4CCN(C2)[C@@H]13,60.1 µM (active),–
CC1(c2ccc(Oc3ccccc3)cc2)OC(=O)N(Nc2ccccc2)C1=O (centres undefined),49.3 µM (active),–
[CH3][Hg][Cl],12.3 µM (active),–
O=[N+]([O-])c1ccc2ccc3cccc4ccc1c2c34,–,-8.44%
COC12CC[C@@]3(C[C@@H]1C(C)(O)C(C)(C)C)[C@H]1Cc4ccc(O)c5c4[C@@]3(CCN1CC1CC1)[C@H]2O5 (some centres undefined),48.2 µM (active),–
C[C@@H]1O[C@@H](O[C@@H]2C=C3CC[C@@H]4[C@H](CC[C@]5(C)[C@@H](c6ccc(=O)oc6)CC[C@]45O)[C@@]3(C)CC2)[C@H](O)[C@H](O)[C@H]1O,0.0188 µM (active),–
CCCCCCCCCCCCCC[P+](CCCCCC)(CCCCCC)CCCCCC (tested in a mixture with another compound),2.46 µM (active),–
CN(C)C(=S)[S-].CN(C)C(=S)[S-].[Cu+2],0.946 µM (active),–
O=C/C(Cl)=C(/Cl)C(=O)O,inactive,–
CCCN(CC)CC1COC2(CCC(C(C)(C)C)CC2)O1 (centres undefined),–,-13.1%
